Potency and affinity values are given separately. Activity calls are given as the source filed them. Entries that show only a call come without a potency. How the calls were made is not given here.
Experiment: host cell cytotoxicity of antiviral hits, dose response, cytotoxicity control for West Nile virus antiviral project, secondary assay (AID 1650)

Row | SMILES | outcome
1 | O=C(CSc1nc2ccccc2c(=O)n1-c1ccc(F)cc1F)Nc1ccc2c(c1)CCC2 | inactive
2 | CC1CCCN(CCCNC(=O)c2ccc3c(c2)N(Cc2ccccc2F)C(=O)c2ccccc2S3(=O)=O)C1 (stereo unspecified) | inactive
3 | CCN(CC)CCCNC(=O)c1sc2nc(-c3ccc(F)cc3)cn2c1C | inactive
4 | CCCc1nc2c(c(=O)c3ccccc3n2C)c(=O)n1C1CCCCCC1 | inactive
5 | Cc1ccc(-n2c(SCC(=O)Nc3ccc(N4CCOCC4)cc3)nc3ccccc3c2=O)cc1 | inactive
6 | Cc1ccc(C)c(CN2C(=O)c3ccccc3S(=O)c3ccc(C(=O)NCCCN4CCCC4)cc32)c1 (stereo unspecified) | inactive
7 | Cc1cc(C)c(-c2csc(NC(=O)/C=C/c3cccs3)n2)c(C)c1 | inactive
8 | CN1CCCC1CCNc1ccc2c(=O)c3ccccc3oc2c1 (stereo unspecified) | inactive
9 | CN1CCN(C(=O)CCN2C(=O)/C(=C/c3cccc(Br)c3)SC2=S)CC1 | inactive
10 | O=C(O)C1CCCN1C(=O)c1cncc(Br)c1 (stereo unspecified) | inactive
11 | COc1ccc(C(=O)CSc2nnc(-c3ccc(S(=O)(=O)N4CCOCC4)cc3)o2)cc1 | inactive
12 | COc1ccc(-c2cc(C(=O)c3c(N)n(C)c(=O)n(C)c3=O)c3ccccc3n2)cc1OC | inactive
13 | O=C(COC(=O)CN1C(=O)c2ccccc2C1=O)Nc1ccc(S(=O)(=O)N2CCCC2)cc1 | inactive
14 | O=C(NC1CCCC1)C(c1ccncc1)N(Cc1ccccc1)C(=O)c1ccc(-c2ccccc2)[nH]1 (stereo unspecified) | inactive
15 | N#Cc1ccc(-c2ccc(F)cc2)nc1Oc1ccc(Cl)c(Cl)c1 | inactive
16 | CN(C)CCNS(=O)(=O)c1ccc(N2CCN(c3ccc(F)cc3)CC2)c([N+](=O)[O-])c1 | inactive

From PubChem BioAssay AID1650 (Southern Research Specialized Biocontainment Screening …, 2009)
